Out of some 360,000 compounds screened, about 2,300 (0.64%) were called active. The full list was thinned out, with actives kept by preference. Unmarked numbers belong to inactive results. No stated cut-off is given here; in the data, active means inhibition mostly above about 40% (no sharp cut-off); inactive means mostly below about 27%.

In the assay the target is Sentrin-specific protease 8 (Homo sapiens) (UniProt Q96LD8). Briefly: human SENP8 protease inhibitors, primary screen, biochemical, fluorescence, Nedd8 protein substrate, uHTS (AID 602440). To be noted: recombinant SENP8, Nedd8 substrate fluorescence; at 20 µM; active compounds read high.
Sequence of Sentrin-specific protease 8 (Homo sapiens) (Q96LD8 whole entry, looked up): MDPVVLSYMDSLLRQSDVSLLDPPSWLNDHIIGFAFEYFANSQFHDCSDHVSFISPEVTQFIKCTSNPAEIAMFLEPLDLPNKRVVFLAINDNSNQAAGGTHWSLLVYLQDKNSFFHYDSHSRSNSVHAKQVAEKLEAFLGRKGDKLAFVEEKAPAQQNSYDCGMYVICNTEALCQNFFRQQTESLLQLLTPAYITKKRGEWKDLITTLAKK
In the case of `Cc1c(C(=O)N(Cc2ccccc2)Cc2cccnc2)cnn1-c1ccc(F)cc1`, the inhibition (commonly the change of the read-out against control, counted positive when it falls) was 7.4%. To `O=C(CN(C(=O)CNC(=O)c1cccs1)c1cccc(F)c1)NC1CCCCC1` belongs 11.2%; to `O=C(CN1CCN(c2ccc(O)cc2)CC1)Nc1ccc(-c2ccccc2)cc1`, 23.2%; to `CCc1cccc(C)c1NC(=O)COC(=O)CC1CCCC1`, 40.9% (active). In the case of `O=C(NC(=S)N1CCc2ccccc21)c1ccco1` it was 11.3%; in that of `O=[N+]([O-])c1ccc(N2CCN(c3ccc(O)cc3)CC2)c(Cl)c1`, 26.5%. To `O=C(COC(=O)c1ccc([N+](=O)[O-])o1)NC12CC3CC(CC(C3)C1)C2` belongs 35.1% (active); to `COc1ccc(CNC(=O)CN(C(=O)c2csnn2)c2cnc3ccccc3c2)cc1`, -222%; to `CCN1C(=O)[C@H]2[C@@H](c3ccc(C(F)(F)F)cc3)N[C@]3(CCCN(Cc4ccc(Br)cc4)C3=O)[C@H]2C1=O`, 3.9%.

Take `CCn1c2ccc(F)cc2c2nnc(SCCN3CCOCC3)nc21`: the inhibition is 11.3%.

For the compound `Cc1cc(C=O)c(C)n1-c1ccc(NC2CCCCC2)c([N+](=O)[O-])c1`, the inhibition was 56.6% (active).

`CCC(C)CN1CCC(CO)(Cc2ccccc2Cl)CC1` (configuration not stated): the inhibition was 1.5%. As to `C/C(N)=C(/C#N)C(=O)COC(=O)c1cc(-c2cccc(Br)c2)nc2ccccc12`, the inhibition was -25.4%. To `CCN1N=C(c2ccccc2)CCC1=O` belongs 8.8%; to `Oc1c(CN2CCOCC2)ccc(CN2CCOCC2)c1O`, 79% (active); to `COC(=O)c1nc2n(n1)C(c1ccc([N+](=O)[O-])cc1)C(C(=O)Nc1ccc(Cl)cc1)=C(C)N2` (configuration not stated), 18.3%. In the case of `Cc1ccc(S(=O)(=O)N/N=C(\c2ccccc2)C2CC2)cc1` it was 3.3%; in that of `CN1CCc2ccccc2C1Cc1ccccc1NC(=O)c1sc2ccccc2c1Cl` (configuration not stated), 53.8% (active); in that of `CCOC(=O)c1ccc(N2C(=O)CC(N3CCN(C(=O)c4ccccc4)CC3)C2=O)cc1` (configuration not stated), 2.8%. To `Cc1nc(C(=O)NCc2ccccc2)sc1C1(C)CC(c2cccnc2)=NO1` (configuration not stated) belongs 8.5%. In the case of `O=C1CCCC(O)=C1N=Nc1ccc(S(=O)(=O)N2CCOCC2)cc1`, the inhibition was 43.2% (active). In the case of `CCOC(=O)c1cc(NC(=O)SCC(=O)O)c(C)nc1C` it was -84.4%; in that of `Cc1ccc(S(=O)(=O)NC(=O)COc2ccccc2C)cc1`, 12.8%; in that of `COc1ccc(-c2c(C)nn3c(N4CCC(C(=O)N5CCCCC5)CC4)cc(C)nc23)cc1OC`, -21.1%.

With `Cn1c(C(=O)O)ccc1S(=O)(=O)N(Cc1ccccc1)Cc1ccccc1`, the inhibition is -7%. In the case of `CC1CCCC(NC(=O)c2cccc(N3CCCC3=O)c2)C1C` (configuration not stated) it was -12.1%.

As to `N#Cc1cccc(NC(=O)CN2CCCCCC2)c1`, the inhibition was 7.3%.

Consider `CCCCNCCS(=O)(=O)NCc1ccccc1`, for which the inhibition was 61.4% (active). `CCOc1ccc(C(=O)CCN2CCOCC2)cc1`: the inhibition was 5.4%. In the case of `Cc1ccc(N(C(=O)c2ccc(S(=O)(=O)N(C)C)cc2)C2C=CS(=O)(=O)C2)cc1` (configuration not stated) it was 9.3%. To `Cc1cc2c(C)nc(N/N=C/c3ccccc3)nc2o1` belongs -29.4%; to `CN(C)c1ccc(/C=C/C(=O)c2ccc(O)cc2)cc1[N+](=O)[O-]`, 47.5% (active). In the case of `Cc1ccc(Nc2nc(CSc3nnc(-c4ccncc4)n3-c3ccccc3C)cs2)cc1`, the inhibition is 11.2%.

As for `O=C(Nc1ccc(C(=O)NCc2ccccc2Cl)cc1)C1=CSCCO1`, the inhibition is -35.3%. In the case of `COc1ccc(NC(=O)N2CCCC(c3nc(-c4ccc(F)cc4)no3)C2)cc1` (configuration not stated) it was 9.6%. Take `CCOC(=O)N1CCN(C(=O)C[C@@H]2C[C@@]3(C(=O)OC)CC(C)(C)CC=C3N(Cc3ccco3)C2=O)CC1`: the inhibition was 26.3%.

As for `Cc1ccc(CNS(=O)(=O)CCNC(=O)c2ccccc2)cc1`, the inhibition was 5.7%.

Take `Nc1ncnc2c1ncn2[C@@H]1O[C@H](C(=O)N2CCCN(Cc3ccccc3F)CC2)[C@@H](O)[C@H]1O`: the inhibition was 18.2%. To `COc1ccc(C(=O)OCC(=O)Nc2cc(C)on2)cc1F` belongs 10.9%. Regarding `COCCNC(=O)NC(=O)COC(=O)C1(c2ccc(Cl)cc2)CC1`, the inhibition was 6.8%. Take `CC(=O)c1cnc(SCCN2C(=O)c3ccccc3C2=O)nc1C`: the inhibition was 9.5%. To `O=C1NNC(c2ccccc2)=N/C1=C\c1ccc(Cl)cc1` belongs 64% (active); to `CCOC(=O)c1ccc(N2C(=O)CC(N3CC(C)OC(C)C3)C2=O)cc1` (configuration not stated), 14%; to `CN(C)S(=O)(=O)c1cccc(-c2nn(-c3ccccc3)cc2/C=C2\SC(=S)N(CC(=O)O)C2=O)c1`, 44% (active). In the case of `COc1cccc(N(Cc2nnc3n2CCCCC3)C(=O)Nc2ccccc2F)c1` it was 9.7%; in that of `CS(=O)(=O)N(CC(=O)N1CCc2ccccc2C1)c1ccc(Br)cc1`, 6.5%; in that of `Cc1cc(C)c(/C=C2\C(=O)Nc3ccccc32)[nH]1`, 59.5% (active). Consider `O=C(CSc1nnnn1C1CCCC1)Nc1ccc2c(c1)OCCO2`, for which the inhibition was 7%. In the case of `O=S1(=O)CCN2C(=N1)SC1=C2CCN(Cc2ccccc2)C1` it was 21.1%. `C/C(=N\Nc1ccccc1)c1cccs1`: the inhibition is -20.5%. In the case of `Cc1ccc(C(=O)N/N=C\c2cc(Br)c(Br)o2)cn1` it was 58.6% (active); in that of `C/C(=N\NC(=O)c1ccc(C)cc1)C1C(=O)c2ccccc2C1=O`, 38.5%; in that of `COc1ccccc1S(=O)(=O)c1c(C)cc(C)[nH]c1=O`, -5.8%. To `COc1ccc(C(=O)C(C)OC(=O)c2cccc(S(=O)(=O)Nc3c(C)n(C)n(-c4ccccc4)c3=O)c2)cc1` (configuration not stated) belongs 5.8%; to `COc1ccc(C(=O)N(CCN2CCOCC2)CC(=O)NC2CCCC2)cc1OC`, -1.7%; to `CC(=O)N1C(=O)/C(=C2\SC(=S)N(NC(=O)c3ccc(O)cc3)C2=O)c2ccccc21`, 53.5% (active). In the case of `COC(=O)c1ccc(S(=O)(=O)N(CCO)Cc2ccccc2)n1C` it was 21.1%; in that of `COCCCNC(=O)CNC(=S)N(Cc1cc(OC)c(OC)c(OC)c1)C1CCCC1`, 4.9%. On to `CN(C(=O)c1cccc(NC(=O)Cc2ccc([N+](=O)[O-])cc2)c1)C1CCC1`, for which the inhibition was 19.5%. In the case of `CSCC[C@H](NC(=O)CCCn1nnc2ccccc2c1=O)C(=O)O`, the inhibition is 38.5%. To `COc1ccc(Br)c(Cn2c(C)c(C(=O)NCc3cccs3)sc2=O)c1` belongs 3.5%; to `OC1CSc2nc3ccccc3n2C1` (configuration not stated), 9.1%. To `COc1ccc(S(=O)(=O)n2cnc3ccccc32)c(C)c1` belongs 12.5%; to `C=C(C)Cn1c(C)cc(C)c(S(=O)(=O)c2ccccc2C)c1=O`, 20.8%.

With `CC(=O)NNc1cc(=O)c2c(=O)n(C)c(=O)n(C)c2[nH]1`, the inhibition is 15.9%.

Turning to `COc1ccc(C2=NOC(C(=O)NCc3ccco3)C2)cc1OC` (configuration not stated), the inhibition is 7.1%. As for `CC(C)[C@H](NC(=O)OCc1ccccc1)C(=O)OCc1ccccc1`, the inhibition is 5.8%.

On to `CC(=O)c1ccc(OCC(=O)N(C)C2CCS(=O)(=O)C2)cc1` (configuration not stated), for which the inhibition is 18.3%. In the case of `O=c1ccn([C@@H]2O[C@H](CNS(=O)(=O)c3cc4ccccc4s3)[C@@H](O)[C@H]2O)c(=O)[nH]1` it was 7.7%. To `COC(=O)Cn1c2ccc(C)cc2c2nc(C)sc21` belongs 65.4% (active). In the case of `CCN1C(=O)[C@@H]2[C@@H](c3ccc(-c4ccccc4)cc3)N3CCCC[C@@]3(C(=O)OC)[C@@H]2C1=O` it was 3.1%.

With `O=C(NCCCc1ccccc1)C1CCC(CNc2c(N3CCCCC3)c(=O)c2=O)CC1` (configuration not stated), the inhibition is 23.4%. To `COc1ccc(OC)c(C(O)c2nc3ccccc3n2C)c1` (configuration not stated) belongs 15.4%; to `CCOC(=O)c1c(C)oc(C)c(C(=O)OCC)c1=O`, 11.2%. To `Oc1ccc(C2Nc3cccc4cccc(c34)N2)cc1` belongs 63.3% (active); to `C/C=C/C=C/C(=O)O`, 11.5%; to `CCn1c(C)nc2c1C(=O)c1ccccc1C2=O`, 53.2% (active). In the case of `O=C(NCCC1CCCCN1S(=O)(=O)c1ccccc1)C(=O)NCC1CCCO1` (configuration not stated) it was 7.7%; in that of `O=C(/C=C/c1cccs1)NCc1cccnc1`, -2.1%; in that of `Cc1ccc(-c2nn(-c3cccc(F)c3)cc2CNCCc2ccncc2)o1`, -178%. In the case of `c1coc(-c2nc3nc4ccccc4n3nc2-c2ccco2)c1`, the inhibition was 106% (active).

`CN(CCc1ccccn1)C(=O)CCC1CCCN(Cc2ccccc2OC(F)F)C1` (configuration not stated): the inhibition is 29.2%. In the case of `CC(C(=O)Nc1ccccc1-c1ccccc1)N1CCOCC1` (configuration not stated) it was 3.7%; in that of `CCn1cc(C(=O)NCC(=O)NC(C)(C)CO)c(=O)c2cc3c(cc21)OCO3`, -75.3%. Regarding `Cc1[nH][nH]c(=O)c1C(c1ccc(-c2ccc(Cl)cc2)o1)c1c(C)[nH][nH]c1=O`, the inhibition was 63.5% (active). To `CCCc1cc(=O)[nH]c(SCC(=O)c2c(N)n(CC(C)C)c(=O)n(C)c2=O)n1` belongs 2.3%; to `Cc1ccc(N2C(=O)CN=C2Nc2nc(C)cc(C)n2)cc1`, 31.7%.

(Values after PubChem BioAssay AID602440 (Sanford-Burnham Center for Chemical Genomics, 2012).)
